From PubChem BioAssay AID1159580 (chemical genetic matrix, 2015)
Among all 5,500 compounds or so, about 2,000 (36%) were called active. Inconclusive results (about 18%) are left out. No stated cut-off is given here; in the data, active means normalized growth mostly below about 0.91 (no sharp cut-off); inconclusive means no clear call, values can overlap the other calls; inactive means mostly above about 0.92. Some of the results follow.

Experiment: chemical genetic growth profiling, strain panel (AID 1159580);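 further: tested at 20 µM; growth read once vehicle control cultures reached saturation at 30 °C; 1 = growth at the plate median or of vehicle wells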
Conditions: S. cerevisiae deletion strains, growth OD

Measured: normalized growth

COc1c2c(nc3ccccc13)OC(C(C)(O)CO)C2 (stereo not given)
inactive: locus YAL040C, strain CLN3, stronger effect = lower value 1.01 | locus YCL061C, strain MRC1 (second series), stronger effect = lower value 1.01 | locus YDR363W, strain ESC2, stronger effect = lower value 0.993 | locus YER002W, strain NOP16, stronger effect = lower value 1.01 | locus YJR075W, strain HOC1, stronger effect = lower value 0.994 | locus YMR263W, strain SAP30, stronger effect = lower value 0.998 | locus YMR307W, strain GAS1, stronger effect = lower value 1.01 | locus YNL128W, strain TEP1, stronger effect = lower value 1.02 | locus YNL153C, strain GIM3, stronger effect = lower value 1.04 | locus YNL175C, strain NOP13, stronger effect = lower value 1.01 | locus YNL197C, strain WHI3, stronger effect = lower value 1.01 | locus YNL224C, strain SQS1, stronger effect = lower value 1.01 | locus YOR083W, strain WHI5 (second series), stronger effect = lower value 1 | locus YPL055C, strain LGE1, stronger effect = lower value 0.99 | locus YPL241C, strain CIN2, stronger effect = lower value 1
